Shown are actives, neighbours in structure and some others; about 1.7% of the full set was active somewhere.
aDG glyco up = activators of alpha-DG glycosylation, primary screen, uHTS, Pro5-aDG cells, AlphaScreen | activation, % at 10 µM | alpha-DG glycosylation AlphaScreen (IIH6); 0% Pro5, 100% B10-LARGE cell signal | AID 624168, 2012 | 360,000 tested, 0.22% active;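 active means activation of at least 8% versus controls, or a plate z-score of at least 8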;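 further: Pro5 are CHO cells carrying HIG-tagged alpha-DG that lacks glycosylation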
Glyco luc inh = increase of ERlucT glycosylation luciferase signal, primary screen, N-linked glycosylation inhibitor project, D54 ERlucT cells, luminescence, set 2; 360,000 tested, 0.23% active; D54 ERlucT glycosylation luciferase reporter, 24 h; percent of 100 nM tunicamycin response; reporter increase, % at 12.5 µM;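 active means mean luciferase reporter signal, scaled so untreated is 0 and the glycosylation-blocking control 100, at or above a set limit in every replicate; inconclusive means mean reaches the limit but not every replicate does; inactive means mean below the limit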;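 further: luciferase carries N-glycosylation sites so blocking glycosylation raises the light; 0% = median of neutral control wells and 100% = median of 100 nM tunicamycin wells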
Vif inh = HIV Vif self-association inhibitors, primary screen, imaging, HEK293T, single point; AID 602346, 2012; inhibition, % at 7.49 µM; HEK293T cells, Vif self-association by quenched fluorescence, 24 h; 340,000 tested, 0.35% active; in the data active means inhibition above about 50%, passing the limit was not always enough; inconclusive means no clear call, values can overlap the other calls; inactive means below about 31%
ARNT TACC3 PPI = disruptors of ARNT/TACC3 protein interaction, primary screen, biochemical, AlphaScreen, single concentration. AlphaScreen His-ARNT PAS-B/GST-TACC3 binding, luminescence; TACC3 fragment carries E629A point mutation. inhibition, % at 9.99 µM. 390,000 tested, 0.66% active. AID 623870, 2012;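 active means mean inhibition of replicates at least 50% and at least half of replicates each reaching 50%; inconclusive means half or more replicates reach 50% but mean below 50%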;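 further: 0% = complete ARNT plus TACC3 wells and 100% = ARNT alone without TACC3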
H9c2 protect = cardioprotection against H2O2-induced cell death, primary screen, uHTS, H9c2 cells, ATPLite luminescence; protection from H2O2 cell death, % at 20 µM; H9c2 cardiomyocytes, H2O2 injury protection, 2 h; AID 588492, 2011; 360,000 tested, 0.63% active;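 active means compounds giving at least 50% protection of heart cells from peroxide-induced death in the single-dose screen, raw or plate-pattern-corrected value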;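 further: 0% = DMSO wells with peroxide and 100% = DMSO wells without peroxide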
Numbers without * were called inactive; ? = inconclusive; . = no result shown.

SMILES | aDG glyco up | Glyco luc inh | Vif inh | ARNT TACC3 PPI | H9c2 protect
Cc1cc(-c2csc3nc[nH]c(=S)c23)cc(C)c1C | 0.6 | 2.7 | -4.2 | 32.8 | 61.0*
C[C@@H]1CN([C@H](C)CO)C(=O)c2cc(N(C)C)ccc2O[C@H]1CN(C)S(=O)(=O)c1ccccc1 | . | . | . | 0.1 | .
CO[C@@H]1CN(C)C(=O)c2cc(NS(=O)(=O)c3ccc(Oc4ccccc4)cc3)ccc2OC[C@@H](C)NC[C@@H]1C | . | . | . | -36.8 | .
COc1nc(NCCc2ccc(OC)c(OC)c2)nc(OC)n1 | 0.0 | -1.2 | -1.0 | 13.3 | 12.8
Cc1cccc2c1-c1sc(C(=O)Nc3ccccc3N3CCN(C)CC3)cc1CO2 | 0.1 | -2.3 | 0.3 | 45.1* | -0.8
c1ccc(N2CCOCC2)c(Nc2nc3ccccc3n3cnnc23)c1 | -0.1 | 1.4 | -17.9 | -2.6 | 81.0*
CCOC(=O)c1ccccc1NC(=O)c1ccc2c(=O)n3c(nc2c1)CCCCC3 | -0.1 | -3.1 | . | -3.3 | 51.2*
C[C@@H]1CCCCO[C@@H](CN(C)S(=O)(=O)c2ccccc2)[C@@H](C)CN([C@H](C)CO)C(=O)c2cc(NS(=O)(=O)c3cccs3)ccc2O1 | . | . | . | 1.2 | .
Cc1ccc(S(=O)(=O)N2CCOCC2)cc1C(=O)Nc1nc(-c2ccccn2)cs1 | 2.2 | -9.3 | -12.3 | 75.5* | 54.1*
O=S(=O)(N[C@H]1CC[C@@H](CCn2cc(C3(O)CCCC3)nn2)O[C@H]1CO)c1ccccc1 | . | . | . | -6.4 | .
C[C@@H]1CN([C@@H](C)CO)S(=O)(=O)c2ccc(C#Cc3cccc(F)c3)cc2O[C@H]1CN(C)C | . | . | . | 2.6 | .
COc1ccccc1-c1cc(C(F)(F)F)nc(S(=O)(=O)CCCC(=O)Nc2cc(C)on2)n1 | -0.5 | -16.7 | 60.2* | 20.3 | -18.8
Oc1ccc(Br)cc1/C=N/Nc1ncc(-c2ccccc2)cn1 | 0.1 | -1.0 | -4.9 | -2.9 | 24.5
C[C@@H]1CN([C@H](C)CO)S(=O)(=O)c2ccc(C#CCC3CCCC3)cc2O[C@@H]1CN(C)C(=O)CC1CC1 | . | . | . | 5.0 | .
C[C@@H]1CN([C@@H](C)CO)C(=O)c2cc(C#CC3(O)CCCC3)cnc2O[C@H]1CN(C)C(=O)C1CCCCC1 | . | . | . | -2.8 | .
C[C@@H]1CCCCO[C@@H](CN(C)C(=O)Nc2ccc3c(c2)OCO3)[C@@H](C)CN([C@H](C)CO)C(=O)c2cc(NS(=O)(=O)c3cn(C)cn3)ccc2O1 | . | . | . | -10.7 | .
O=c1[nH]nc(-c2ccccc2)c2ccccc12 | -0.1 | 1.2 | -7.1 | -9.3 | 47.5
CC(C)(C)c1ccc(OCC(=O)N/N=C/C2CC=CCC2)cc1 (configuration not stated) | 0.3 | -1.4 | 0.8 | 24.7* | -13.7
Cc1cccc2nc(-c3cccc(NC(=O)Cc4ccccc4)c3)cn12 | 1.5 | 3.2 | -2.0 | 16.6 | 7.5
Cn1c(N)c(C(=O)COC(=O)c2cc(S(=O)(=O)N3CCOCC3)ccc2F)c(=O)n(C)c1=O | 0.4 | 50.4* | 3.5 | 0.8 | 11.3
COc1ccccc1-c1cc(NC=O)c2ncc(-c3cccc(C(=O)N(C)C)c3)n2c1 | -0.2 | 40.9* | ? | . | 8.0
COC1=C(N)C(=O)c2nc(C)ccc2C1=O | 6.6 | -1.7 | -3.5 | 29.6* | -20.5
CC(=O)NC(C)c1ccc(Cl)c(Cl)c1 (configuration not stated) | -0.2 | 1.2 | 2.1 | 0.3 | 2.0
NC(=S)NN=Cc1nccc2c(N)cccc12 | 1.3 | -12.3 | 24.1 | . | 29.0
CC(C)NC(=O)N[C@@H]1CC[C@H](CC(=O)NCCCN(C)C)O[C@@H]1CO | . | . | . | -8.2 | .
SMILES | aDG glyco up | Glyco luc inh | Vif inh | ARNT TACC3 PPI | H9c2 protect
CCCn1c(/N=C/c2ccc3c(c2)OCO3)nc2ccccc21 | -0.2 | 2.5 | . | 5.1 | -0.9
CNC[C@@H]1Oc2cc(C#Cc3ccccc3F)ccc2S(=O)(=O)N([C@@H](C)CO)C[C@H]1C | . | . | . | 4.1 | .
O=C(c1cc(-c2cccnc2)nc2ccc(Br)cc12)N1CCN(c2ncccn2)CC1 | -0.8 | -0.4 | 2.3 | -2.1 | 59.2*
Cc1ccc(NS(=O)(=O)c2ccc(C(=O)N3CCN(c4ccccn4)CC3)cc2)cc1 | 6.3* | -2.9 | -0.3 | 1.6 | -27.7
Cn1cnc(S(=O)(=O)N2CCCCN3[C@H](C2)[C@H](c2ccc(C#CC4CC4)cc2)[C@@H]3CO)c1 | . | . | . | 0.0 | .
O=C(C[C@@H]1C=C[C@H](NS(=O)(=O)c2cccc(F)c2)[C@H](CO)O1)NCc1ccc2c(c1)OCO2 | . | . | . | -14.9 | .
COc1ccc(OCCCN2CCCCCC2)cc1 | -0.1 | -1.9 | 1.8 | 46.6* | -5.9
CCOc1ccc(-c2csc(NC(=O)c3cccc(N4C(=O)CCC4=O)c3)n2)cc1 | 1.3 | 0.5 | -7.2 | . | 26.5
S=c1[nH]c2ccccc2n2cccc12 | 0.0 | 1.9 | -9.6 | -4.3 | 9.0
O=C(NNC(=O)c1ccccc1O)c1ccc(NS(=O)(=O)c2ccc(F)c(F)c2)cc1 | 0.0 | 2.0 | -4.5 | 7.7 | 21.9
c1cn(CCCNC2=NCCCCC2)cn1 | -0.1 | 1.3 | -0.8 | 96.8* | 0.6
CC(=O)OCC1OC(Sc2cccc3cccnc23)C(OC(C)=O)C(OC(C)=O)C1OC(C)=O (configuration not stated) | 0.5 | -0.8 | -4.2 | 68.0* | 4.0
COc1ccc(N2CCN(CCNC(=O)c3ccc4nc5ccccc5c(=O)n4c3)CC2)cc1 | 0.0 | 0.1 | -9.1 | 22.3 | 14.4
CN1C(=O)c2cc(NC(=O)Nc3ccccc3F)ccc2OC[C@H]2O[C@H](CC(=O)NCCc3ccncc3)CC[C@H]21 | . | . | . | -11.1 | .
O=S(=O)(Nc1ccc(O)c2ncccc12)c1ccccc1F | -0.1 | 11.1 | . | . | 59.8*
CCOC(=O)/C=C(\C)Sc1cc(O)c2ccccc2c1O | 0.6 | 5.3 | -16.1 | 76.8* | -15.9
O=C(Nc1cc([N+](=O)[O-])ccc1O)NC1CCS(=O)(=O)C1 (configuration not stated) | -0.3 | 2.4 | 1.0 | 6.9 | -2.7
C[C@@]12C(=O)OC(=O)[C@]1(C)C1CCC2O1 | 0.1 | 23.1 | -18.8 | -3.8 | 67.0*
Cc1cc(N2CCN(S(=O)(=O)c3ccc(Cl)cc3)CC2)c2ccccc2n1 | 1.6 | -3.1 | -16.8 | 0.9 | -19.0
C[C@@H](NC(=O)C[C@@H]1C[C@@H]2c3cc(NC(=O)CC4CC4)ccc3O[C@@H]2[C@H](CO)O1)c1ccccc1 | . | . | . | -4.8 | .
C/C=C/c1cccc(-c2nc(C(=O)NCc3ccncc3)cc3c2[C@H](CCO)N([S@@](=O)C(C)(C)C)C3)c1 | . | . | . | 52.0* | .
COc1ccc(CCNC(=O)CCN2C(=O)COc3ccccc32)cc1OC | 0.1 | 1.5 | 125.6* | 2.7 | -2.2

Screens as filed in PubChem BioAssay.
